Holding throughout (test): NCI-60 one-dose screen, 48 h (100 = growth as untreated, 0 = no growth, -100 = all killed)
Holding throughout (settings): 10 µM unless noted

The test system of assay [1] is SK-MEL-2 melanoma.
Assay [2] has as its system SN12C renal.
Assay [3] concerns UO-31 renal.
For assay [4], the system named is TK-10 renal.
Assay [5] relates to ACHN renal.
The subject of assay [6] is CAKI-1 renal.
Assay [7] deals with A498 renal.
In assay [8] the test system is CCRF-CEM leukemia.
In assay [9] the test system is MOLT-4 leukemia.
Assay [10] deals with SR leukemia.
Assay [11] concerns RPMI-8226 leukemia.
Assay [12] concerns OVCAR-8 ovarian.
For assay [13], the system named is OVCAR-5 ovarian.
Assay [14] concerns OVCAR-4 ovarian.
Assay [15] concerns SK-OV-3 ovarian.
Assay [16] concerns IGROV1 ovarian.
Assay [17] concerns OVCAR-3 ovarian.
The subject of assay [18] is HS 578T breast.
In assay [19] the test system is NCI/ADR-RES ovarian.
Assay [20] deals with EKVX NSCLC.

Compounds without any hit were thinned out: in the full panel of roughly 83,000, 20% have a hit.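 In brief: 96-well plates, 48 h treatment, single concentration, percent growth endpoint.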 A number with no mark means an inactive call. The source made the active and inactive calls. Rule for the calls: active = growth percent below 10; inactive = the rest.

Turning to `O=C(c1ccccc1)c1ccc(Cl)c([N+](=O)[O-])c1`, the growth in assay [1] is 95.3%; in assay [2] it was 97%; in assay [3], -87.9% (active); in assay [4], 107%; in assay [5] it was 98.2%; in assay [6] it was -2.29% (active). Also, the growth in [7] is 57.1%; in [8], 13.5%; in assay [9], 11.9%; in [10], -3.1% (active); in assay [11], 82.3%; in assay [12], 97.8%. Besides, the growth in [13] is 99.1%; in [14] it was 99.5%; in assay [15] it was 108%; in [16] it was 43.6%; in [17], 75.7%; in assay [18], 87.7%. Moreover, the growth in [19] was 108%.

In the case of `CC(=O)Nc1ccc2c(c1)Cc1c(F)cccc1-2`, the growth in assay [1] is 128%; in assay [2], 101%; in [3], 49.2%; in [4] it was 103%; in [5], 93%; in assay [6] it was 87.2%. Also, the growth in assay [7] was 77.6%; in assay [8] it was 85.6%; in assay [9] it was 111%; in assay [10], 98.2%; in assay [11], 94.1%; in assay [12], 95.2%. Further, the growth in assay [13] is 106%; in [14], 106%; in assay [15] it was 115%; in [16] it was 98.8%; in assay [17] it was 105%; in [18], 115%. Besides, in [19], the growth was 107%.

In the case of `CCO/C=N/C1=C(C#N)C(c2ccc(OC)cc2)c2c(c3ccccc3n(C)c2=O)O1` (centres undefined), the growth in [1] is 108%; in [20] it was 101%; in assay [3] it was 72.8%; in assay [4], 112%; in [5], 100%; in assay [6], 89.6%. Besides, the growth in assay [7] is 111%; in assay [8], 100%; in [9], 103%; in [11] it was 102%; in assay [12] it was 104%; in assay [13] it was 100%. The growth in assay [14] was 98.8%; in assay [15], 99.9%; in assay [16] it was 101%; in assay [17] it was 114%; in [18] it was 107%; in [19], 108%.

As to `Fc1ccc(Nc2nc3nonc3nc2Nc2ccc(F)cc2)cc1`, the growth was -26.2% (active) in assay [1]; 12% in assay [2]; -6.75% (active) in [3]; -4.95% (active) in [4]; -15.9% (active) in [5]; -8.48% (active) in [6]. Further, the growth in assay [7] was -41.1% (active); in assay [8], 17.1%; in [9] it was -8.01% (active); in assay [10] it was 7.15% (active); in assay [11] it was 6.64% (active); in assay [12], 8.53% (active). The growth in assay [13] is -16.7% (active); in assay [14] it was 5.75% (active); in [15], 3.75% (active); in assay [16], 32.6%; in assay [17], 1.97% (active); in assay [18] it was -1.86% (active). Besides, the growth in [19] is 3.98% (active).

For `O=c1[nH]c(=O)n(C2CC(O)C(CO)O2)cc1CO` (centres undefined), the growth in assay [1] was 53.5%; in assay [20], 98.8%; in assay [3], 102%; in assay [4] it was 90.5%; in assay [5] it was 101%; in [6] it was 86.3%. The growth in assay [9] is 87.7%; in assay [11], 98.9%; in assay [12], 99.9%; in assay [13], 29.7%; in [14] it was 107%; in assay [15] it was 107%. Besides, the growth in assay [16] is 124%; in [17] it was 113%; in assay [19], 4.34% (active).

Turning to `C=C(C)C1CCC(=C)C2CCC3(C)OC12/C=C(/COC(C)=O)CCC3O` (centres undefined), the growth is 85.4% in assay [1]; 96.1% in [20]; 92.7% in assay [3]; 121% in assay [4]; 98.2% in assay [5]; 6.18% (active) in [6]. In addition, the growth in assay [7] was 104%; in assay [8], 130%; in assay [9], 83.6%; in assay [10], 74.6%; in assay [11], 235%; in [12], 103%. In addition, the growth in [13] was 105%; in [14], 127%; in assay [15] it was 119%; in assay [16] it was 151%; in assay [18], 177%; in [19], 105%.

Consider `CCCCn1c(=O)[nH]c(N)c(C(c2ccc(F)cc2)c2c(N)[nH]c(=O)n(CCCC)c2=O)c1=O`, for which the growth in [1] is 58.6%; in assay [20], 69.3%; in [3], 103%; in assay [4], 68.3%; in assay [5], 92.7%; in assay [6], 100%. For the same compound, the growth in assay [7] is 90.1%; in [8], 58%; in assay [9], 29.8%; in assay [10], 42%; in assay [11], 50%; in assay [12], 66.5%. The growth in assay [13] is 94.4%; in [14], 64.6%; in assay [15] it was 80.6%; in assay [16] it was 78.8%; in assay [17] it was 54%; in [19], 96.7%.

With `COc1cc(/C=C/c2nc(Nc3ccc(S(=O)(=O)Nc4cc(C)on4)cc3)c3ccccc3n2)ccc1O`, the growth in assay [1] is 72%; in assay [2] it was 60.7%; in assay [3], 58%; in [4] it was 93%; in assay [5], 83.6%; in [6], 45%. The growth in [7] was 95.2%; in assay [9] it was 42.1%; in assay [10] it was 19.4%; in assay [11], 72.9%; in assay [12], 73.5%; in [13] it was 88.7%. For the same compound, the growth in assay [14] was 91%; in assay [15] it was 86%; in assay [16], 59.5%; in [17], 65.2%; in [18], 78.5%; in assay [19], 51%.

Values taken from PubChem BioAssay (NCI).
